HT1080-NT tox: kills 2HG-producing HT-1080-NT fibrosarcoma cells | Potency, µM (titrated, usually from 46.1 µM), for the others: top-dose activity, negative = less viability, usual class: cytotoxic | HT-1080-NT fibrosarcoma viability, CellTiter-Glo ATP luminescence, 48 h | 1.6% of 360,000 active;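 note: NT is the 2HG producing partner of a matched IDH1 knockdown line; 0% = DMSO-treated cells and -100% = media-only wells without cells; nearly all actives have a fitted effect of over 55% in size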
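Luminescent CellTiter-Glo readout after 48 hours of compound exposure at 37 degrees C defined viability of HT-1080-NT cells. Activity was normalized to DMSO wells and cell-free media wells; concentration-response curves were fitted and assigned curve classes.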
TDP1 cell noCPT: qHTS for Inhibitors of human tyrosyl-DNA phosphodiesterase 1 (TDP1): qHTS in cells in absence of CPT; DT40 Tdp1-/- hTDP1 cells, no CPT, ATP luminescence, 48 h; Potency, µM (doses to about 46.2 µM), without a hit: top-dose activity change, negative = growth inhibition, usual class: inhibitors; 15% of 420,000 active; AID 686978, 2013; note: % is set by controls: 0 for no effect and ±100 for the full control effect; nearly all actives have a fitted effect of over 55% in size
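Chicken DT40 Tdp1-/- cells stably complemented with human TDP1 were seeded at 400 cells/well with DMSO in place of 20 nM camptothecin. After compound pinning, cells grew at least 48 hr at 37 °C; viability read by CellTiter-Glo luminescence.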
HT1080 IDH1KD tx: toxicity to HT-1080 IDH1 knockdown cells (counter line) | HT-1080 IDH1 knockdown viability, ATP luminescence, 48 h | 2% of 360,000 active | Potency, µM (highest dose often 46.1 µM), without a hit: top-dose activity, negative = toxicity, actives largely listed as cytotoxic;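 note: 0% = DMSO wells and -100% = cell-free medium wells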
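After a 2 h attachment period, IDH1KD HT-1080 cells took pin-transferred compound for 48 h at 37 °C; ATP-based luminescence after 10 min room-temperature reagent incubation reported viability.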
DT40 TDP1 CPT: growth inhibition of DT40 Tdp1-/-;hTDP1 cells with camptothecin (screen for TDP1 inhibitors); 12% of 420,000 active; chicken DT40 Tdp1-/-;hTDP1 cells + 20 nM CPT, ATP luminescence, 48 h; Potency, µM (highest dose often 46.2 µM), for the others: at the highest dose activity change, negative = growth inhibition, actives largely listed as inhibitors; note: % is set by controls: 0 for no effect and ±100 for the full control effect; nearly all actives have a fitted effect of over 55% in size
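Chicken DT40 Tdp1-/- cells stably complemented with human TDP1 were seeded at 400 cells/well in medium containing 20 nM camptothecin, exposed to pin-transferred compounds, and grown at 37 °C for at least 48 hr. Viability was read as ATP luminescence.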
TGFb SMAD3 inh: blocks TGF-b signaling; Potency, µM (doses to about 46.1 µM), for the others: top-dose activity, negative = inhibition, most hits filed as inhibitors; HepG2 CAGA-GFP TGF-b/SMAD3 reporter, GFP fluorescence, 18 h; TGF-beta stimulated, 500 pg/mL final; 1.2% of 410,000 active; AID 588855; note: % is set by controls: 0 for no effect and ±100 for the full control effect; nearly all actives have a fitted effect of over 65% in size
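Read-out: total well GFP (ex488/em500-530) summed from mean per-cell fluorescence. Cells: HEPG2 CAGA-GFP, 1% FBS DMEM, 18 h at 37 degrees C with 500 pg/mL final TGF-beta. Unstimulated wells served as the full-inhibition control; stimulated DMSO wells = 0%.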
HepG2 tox: HepG2 cytotoxicity, counter-screen for TGF-b inhibitors. HepG2 CAGA-GFP viability, ATP luminescence, 18 h. Potency, µM (doses to about 46.1 µM), inactives show at the highest dose activity change, negative = cytotoxicity, hits mostly cytotoxic. 0.76% of 410,000 active. AID 588856
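CellTiter-Glo luminescence gave cytotoxicity after 18 hours at 37 degrees C. The cells were HepG2 CAGA-GFP in 1% FBS DMEM, stimulated with 500 pg/mL TGF-beta after compound addition. %Activity was normalised to no-cell wells (complete cell-killing) and DMSO (no toxicity), and curves were fitted and classified.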
Starred values were filed as active, the others as inactive; ? = inconclusive; . = not tested or not shown. Sampled rows, rich in hits. Any-hit rate of the full collection: about 17%. Calls come from the whole dose curve; as a rule, active = well fitted curve in the direction sought with a large enough effect; inconclusive = small, poorly fitted or top-dose-only effect, or another doubt; inactive = no such curve, though single readings can be large; an effect the other way counts as inactive or inconclusive. Potency is the fitted concentration of half-maximal effect.

SMILES | HT1080-NT tox | TDP1 cell noCPT | HT1080 IDH1KD tx | DT40 TDP1 CPT | TGFb SMAD3 inh | HepG2 tox
CC(=O)c1c(C)[nH]c(C(=O)CSc2nnc(NC3CC3)s2)c1C | -7% | 15µM* | -3% | ? | 3% | -4%
CCCCc1nn2c(=O)cc(COC(=O)c3ccccc3NC(=O)c3cccs3)nc2s1 | . | -7% | . | -10% | 1% | -24%
CCN(c1ccccc1)S(=O)(=O)c1ccc(Cl)c(NC(=O)COC(=O)c2cccc(OC)c2O)c1 | 9% | 18µM* | 16% | ? | -2% | 6%
COc1ccc(C(=O)N2N=C(c3cccs3)CC2c2ccccc2O)cc1 (stereo not drawn) | ? | 13µM* | ? | -4% | ? | 11µM*
COc1ccc2cc(C(=O)N/N=C/c3sc4ccccc4c3O)ccc2c1 | ? | 7.3µM* | ? | 10µM* | 75% | -23%
CCc1ccc(NC(=O)C2CCN(S(=O)(=O)c3ccc4[nH]c(=O)ccc4c3)CC2)cc1 | -6% | -12% | -14% | -20% | 10% | 6%
Cc1ccc2c(c1)N(C(=O)C1CCN(S(=O)(=O)c3c(C)noc3/C=C/c3ccccc3F)CC1)CCO2 | . | ? | . | -6% | 4% | 1%
CC(=O)c1ccc(Oc2ncnc(N)c2[N+](=O)[O-])cc1 | 10% | ? | 7% | 23µM* | 26% | 0%
O=C(N/N=C\c1ccccc1O)c1ccccc1O | . | 0.53µM* | . | 0.53µM* | . | .
Cc1ccc(C(=O)N/N=C(\CC(C)C)c2ccccc2)cc1 | -7% | 21µM* | -1% | ? | -3% | 11%
Cc1cnc(NC(=O)c2nn(C)cc2[N+](=O)[O-])s1 | ? | -9% | ? | 19% | ? | -1%
O=C(CSc1nc(=O)n(Cc2ccco2)c2c1CCC2)Nc1cccc(F)c1 | . | -20% | . | ? | 7.9µM* | -22%
CN1Cc2cc(C(=O)c3ccccc3O)cnc2NC1=O | -3% | ? | -3% | ? | 8% | -4%
Cc1ccc(CNC(=O)Cn2c(=O)n(-c3ccc(C)c(F)c3)c(=O)c3sc4ccccc4c32)cc1 | . | -9% | . | 3% | 3% | 1%
CCCCNC(=O)CSc1c2c(nc3ccc(Cl)cc13)CCCC2 | . | ? | . | ? | -24% | -32%
COc1ccc(/C(C)=N/Nc2ccc(C(=O)O)cc2)c(OC)c1 | -1% | -19% | -10% | -27% | 1% | 5%
COc1ccc(Cl)cc1NC(=O)c1sc2nc(C)nc(N3CCOCC3)c2c1C | 10% | -1% | -1% | -19% | 4% | 0%
CSc1ccc(CCNC(=O)C2CCCN(S(=O)(=O)N(C)c3ccc(F)cc3)C2)cc1 (stereo not drawn) | . | 9.2µM* | . | 6.5µM* | ? | -30%
Cc1cccc(C(=O)Nc2cccc(OCc3cc(=O)n4c(C)csc4n3)c2)c1 | . | ? | . | ? | -15% | -10%
CCCCc1ccc(NC(=O)CSc2nc(=O)n(CCN3CCOCC3)c3c2CCC3)cc1 | 6% | -22% | 3% | 9% | 0% | 6%
O=C(c1ccc([N+](=O)[O-])cc1)N1CCN(C2=NS(=O)(=O)c3ccccc32)CC1 | -8% | -5% | 0% | -19% | 4% | -6%
Cn1c(N)c(C(=O)COC(=O)/C=C/c2ccc(Cl)cc2)c(=O)n(C)c1=O | 2% | ? | 7% | ? | -16% | -6%
CC12CC(NC(=O)N1CCc1ccccc1)c1cc(Cl)ccc1O2 (stereo not drawn) | 1% | 21µM* | 3% | ? | ? | -26%
COC(=O)CN1C(C(=O)c2ccccc2)=C(OC(=O)c2ccc(F)cc2)c2ccccc2S1(=O)=O | . | -23% | . | 16µM* | ? | -30%
CC(C)Cn1c(N)c(C(=O)COC(=O)C2CC(=O)N(Cc3ccccc3Cl)C2)c(=O)n(C)c1=O (stereo not drawn) | ? | 16µM* | -12% | ? | -1% | 0%
SMILES | HT1080-NT tox | TDP1 cell noCPT | HT1080 IDH1KD tx | DT40 TDP1 CPT | TGFb SMAD3 inh | HepG2 tox
COc1ccccc1NC(=O)C1=C(C)Nc2nc(SCc3cc(C)ccc3C)nn2C1c1ccccc1 (stereo not drawn) | . | -79% | . | 12µM* | 32% | -33%
Cc1cccc2nc(-c3cccnc3)c(Nc3ccccc3)n12 | -5% | ? | -7% | -28% | ? | -41%
CC(c1ccco1)N(C(=O)C12CC3CC(CC(C)(C3)C1)C2)c1ccccn1 (stereo not drawn) | 0% | 21µM* | -3% | 16µM* | 0% | 7%
CCOc1cccc2sc(NC(=O)CS(=O)(=O)c3ccc(C)cc3)nc12 | . | -27% | . | -10% | -2% | -1%
COc1ccc(N2CCN(C(=O)C3Cc4ccccc4N3C(C)=O)CC2)cc1 (stereo not drawn) | . | -28% | . | ? | 0% | -5%
CCCc1ccc2oc(C(=O)N3CCN(C4CCS(=O)(=O)C4)CC3)c(C)c2c1 (stereo not drawn) | -10% | ? | -14% | -10% | -13% | -21%
CCOc1cc(-c2ccc3c(c2)OCO3)cc(=[O+]CC)c2c(C)oc(C)c12 | . | 14µM* | . | ? | -7% | 1%
CC(C)(CC(=O)O)CC(=O)N1CCN(c2nc3ccc(Cl)cc3s2)CC1 | -1% | 11% | 1% | -16% | 5% | 5%
CCCC(=O)N1CCCC1(C)C(=O)Nc1ccc2cn[nH]c2c1 (stereo not drawn) | 3% | -2% | 16% | -27% | 12% | -7%
CCN(Cc1ccccc1)C(=O)c1cc(S(=O)(=O)N2CCOCC2)ccc1N1CCCC1 | 0% | 16µM* | 0% | ? | 4% | -21%
Cc1ccc(Cl)cc1N1CCN(C(=O)Cn2ncn3cccc3c2=O)CC1 | -20% | ? | -8% | 21µM* | 10% | -1%
C(=C1C=c2ccccc2=C1)c1ccc(N=Nc2ccc(C=C3C=c4ccccc4=C3)cc2)cc1 | . | -11% | . | -8% | -4% | -12%
COCCNC(=O)CSc1nc(-c2ccccc2)c(-c2ccccc2)o1 | 0% | ? | -18% | 12µM* | -22% | -20%
COc1ccccc1-c1nnc(Sc2nc([N+](=O)[O-])nn2C)o1 | 13µM* | 16µM* | 4µM* | ? | -4% | 2%
CSc1nc(SCCN(C)C)c2c3c(sc2n1)COC(C)(C)C3 | -24% | 18µM* | ? | ? | -12% | -22%
O=S(=O)(/N=C(/Nc1ccc(F)cc1F)c1ccccc1)c1ccccc1 | 1% | -7% | 10% | -5% | -12% | -14%

Source: PubChem BioAssay (National Center for Advancing Translational Sciences (NCATS))
